Laboratory results from PubChem BioAssay AID2401 (Southern Research Specialized Biocontainment Screening …, 2010).
Screen size: about 2,200 compounds; about 530 (24%) were called active.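 How the source made its calls: active means inhibition above a set limit at one or more concentrations of the dose series; inactive means inhibition under that limit at every dose.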 These entries were drawn from the full list. Measured potencies and affinities stand elsewhere.

assay: nmpC-GFP reporter counter-screen in S. Typhimurium, dose response, counter-screen for PhoP regulon inhibitor project, Salmonella Typhimurium, GFP fluorescence (AID 2401); conditions: 4 h; series mostly up to 150 µM; inhibition: at the top concentration;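 further: S. typhimurium with Mg-insensitive nmpC-GFP reporter grown at 10 µM Mg2+; drop in reporter fluorescence reflects general culture growth inhibition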

| Structure (SMILES) | inhibition |
| --- | --- |
| Cc1ccc([N+](=O)[O-])cc1-c1ccc(/C=C(\C#N)c2[nH]nc(N)c2C#N)o1 | -2.4% (inactive) |
| CCOC(=O)Cn1nnnc1C(C(C)C)N(Cc1cccs1)Cc1cc2cc(C)ccc2[nH]c1=O (stereo unspecified) | -3.99% (inactive) |
| O=C(Nc1cnn(Cc2ccc(F)cc2)c1)c1cnccn1 | -15.5% (inactive) |
| Cc1ccc2cc(CN(CCO)Cc3nnnn3Cc3ccc(F)cc3)c(=O)[nH]c2c1 | -11.4% (inactive) |
| Cc1cc(/C=N/NC(N)=S)c(C)n1-c1ccc(Cl)c(Cl)c1 | -8.78% (inactive) |
| N#C/C=C(/N)c1ccc(Br)cc1 | 8.99% (inactive) |
| Cc1ccc(/C=C/c2nnc(-c3ccc(C)cc3)o2)cc1 | 6.49% (inactive) |
| O=C(c1[nH]ncc1-c1ccc(Cl)cc1)C1CO1 (stereo unspecified) | -25.8% (inactive) |
| O=C1c2ccccc2C(=O)N1CCCc1nc2ccccc2c(=O)n1Cc1ccco1 | -27.4% (inactive) |
| CCn1c(=O)c2c(O)cc(=O)oc2c2ccccc21 | -11% (inactive) |
| COc1ccc(S(=O)(=O)n2ccc(-c3ccc(OCCN(C)c4ccccn4)cc3)n2)cc1 | -26.2% (inactive) |
| COC(=O)c1ccc(NC(=S)NCCc2cccc(C)c2)cc1 | -15.9% (inactive) |
| CCOC(=O)C1=C(c2ccccc2)NC(SC)=C(C#N)C1c1ccco1 (stereo unspecified) | -18.8% (inactive) |
| CC1OC(Nc2cccc3ccccc23)C(O)C(O)C1O (stereo unspecified) | -28.1% (inactive) |
| Cc1nc2ccccc2n1CC(=O)N/N=C\C=C\c1ccccc1 | -17.8% (inactive) |
| COc1ccc(Nc2nc(NCc3ccco3)nc(N/N=C/c3ccccc3Cl)n2)cc1 | 10.1% (inactive) |
| Oc1ccccc1Nc1nc(NCc2ccco2)c2ccccc2n1 | 33.4% (inactive) |
| COc1ccc(-c2csc(NCc3ccco3)n2)cc1 | 16.3% (inactive) |
| Cc1cccc(C(=O)NC(NCc2ccco2)C(Cl)(Cl)Cl)c1 (stereo unspecified) | -36% (inactive) |
| c1ccc(CN2CCN(c3nc(NCc4ccco4)c4ccccc4n3)CC2)cc1 | 10.5% (inactive) |
| c1ccc(CNc2ncnc3ccccc23)cc1 | 37.4% (inactive) |
| Cc1ccc2[nH]c3c(NCc4ccco4)ncnc3c2c1 | -14.2% (inactive) |
| Cc1ccc(-c2nc(NCc3cccnc3)c3ccccc3n2)cc1 | 8.39% (inactive) |

| Structure (SMILES) | inhibition |
| --- | --- |
| C#CC(C)(CC)NC(=O)c1cc(OC)c(OC)c(OC)c1 (stereo unspecified) | -28.1% (inactive) |
| COC(=O)c1ccc(C)c(NC(=O)CN(c2cc(OC)ccc2OC)S(C)(=O)=O)c1 | -12.7% (inactive) |
| CN(CC(=O)Nc1ccc(C#N)cc1)Cc1ccc(Cl)cc1 | -2.33% (inactive) |
| Cc1cccc(C)c1Nc1nnc(SCC(=O)Nc2sccc2C#N)s1 | 1.76% (inactive) |
| COc1ccc(S(=O)(=O)n2nc(OC(=O)c3cccs3)cc2N)cc1 | 2.91% (inactive) |
| CCC(CC)c1nnc(NC(=O)Oc2ccccc2)s1 | -6.28% (inactive) |
| CCOc1cccc(CNc2ccc(O)cc2)c1OCc1ccc(Cl)cc1Cl | -17.2% (inactive) |
| CCOc1ccc(/C(O)=C2\C(=O)C(=O)N(CCN(C)C)C2c2cccc(OC)c2OC)cc1Cl (stereo unspecified) | -12.7% (inactive) |
| Cc1ccc(OCc2nnc(SCC(=O)Nc3ccc4c(c3)OCO4)n2C)cc1 | -6.69% (inactive) |
| BrC(=C\c1ccccc1)/C=N/N1CCN(c2ccccn2)CC1 | 9.97% (inactive) |
| CCOC(=O)N1CCN(c2nc(C)c3c(n2)CCCC3=O)CC1 | -44.6% (inactive) |
| COC(=O)C(C)N1C(=O)S/C(=C\c2cc(C)n(-c3ccccn3)c2C)C1=O (stereo unspecified) | -20.4% (inactive) |
| Cc1ccc(-c2nc3ccccc3[nH]2)cc1NC(=S)NC(=O)c1ccccc1Br | 23.6% (inactive) |
| Cc1c(NS(=O)(=O)c2ccc(N(C)C3CCCCC3)c([N+](=O)[O-])c2)c(=O)n(-c2ccccc2)n1C | -2.79% (inactive) |
| Cc1cc(C)cc(CC(Cc2nc3ccccc3[nH]2)c2nc3ccccc3[nH]2)c1 (stereo unspecified) | 0.65% (inactive) |
| COc1ccc(C(=O)N2CCN(C(=O)c3ccco3)CC2)cc1OC | 7.5% (inactive) |
| Cc1cccc2cc(C#N)c(N3CCN(C)CC3)nc12 | 32.9% (inactive) |
| CC(C)(C)C1CCc2c(sc(NC(=O)c3cccs3)c2C(=O)N2CCCCC2)C1 (stereo unspecified) | 19.4% (inactive) |
| CCOC(=O)c1c(NC(=O)Nc2ccc(C)cc2)sc2c1CCN(C)C2 | -18.4% (inactive) |
| NC(=O)c1c(NC(=O)CN2C(=O)CCC2=O)sc2c1CCCCC2 | -18.9% (inactive) |
| CCCCCOC(=O)C1=C(C)Nc2nnnn2C1c1ccc(OC)c(OC)c1OC (stereo unspecified) | -24.2% (inactive) |
| CCn1nnc(-c2ccccc2NS(=O)(=O)c2ccc(S(=O)(=O)N3CCCCCC3)cc2)n1 | -2.81% (inactive) |
| O=C(CSc1ccc2c(c1)OCCO2)NCCc1ccc(Cl)cc1Cl | -35.5% (inactive) |

| Structure (SMILES) | inhibition |
| --- | --- |
| Cc1[nH]c2ccccc2c1C(c1ccncc1)N1CCN(c2ccc(F)cc2)CC1 (stereo unspecified) | 34.4% (inactive) |
| Oc1ccc(C=Nc2ccc3ncccc3c2)c(O)c1 | 33.2% (inactive) |
| Oc1ccc(C=Nc2cccc3ncccc23)c(O)c1 | -31.8% (inactive) |
| CCCNC(=O)COC(=O)CCC(=O)c1ccc(F)cc1 | -5.02% (inactive) |
| O=C1CC(N2CCN(Cc3ccccc3)CC2)C(=O)N1c1ccccc1 (stereo unspecified) | -12.2% (inactive) |
| OCCN(Cc1ccccc1)Cc1ccc(Cl)cc1 | 2.5% (inactive) |
| OCCNc1ccc(Cl)cc1 | -4.09% (inactive) |
| O=C(CN1CCCCCC1)Nc1cccc(Br)c1 | -13.7% (inactive) |
| COCCn1c(-c2ccccc2F)n[nH]c1=S | 8.43% (inactive) |
| CCOC(=O)/C(=C/C=C/c1ccccc1)NC(=O)c1ccccc1 | -13.2% (inactive) |
| O=c1cc(O)nc(SCc2ccccc2Cl)[nH]1 | -18.8% (inactive) |
| O=C1c2ccccc2C(=O)N1CCCc1nc(-c2ccccn2)no1 | 11.4% (inactive) |
| CC1=NN(c2ccc(Cl)cc2)C(=O)C1C(c1cccc(O)c1)c1c(C)[nH]n(-c2ccc(Cl)cc2)c1=O (stereo unspecified) | 16.4% (inactive) |
| O=C(Nn1c(O)c(C=C2N=c3ccccc3=N2)sc1=S)c1ccc(Cl)cc1 | -14.3% (inactive) |
| CCOC(=O)/C=C1\SCC(=O)N1CC(=O)NC1CCCCC1 | -17.8% (inactive) |
| O=C(CN(c1ccc(F)cc1)S(=O)(=O)c1ccc2c(c1)OCCO2)NCc1cccnc1 | -9.61% (inactive) |
| S=C(c1ccc2c(c1)OCO2)N1CCCC1 | 15% (inactive) |
| COc1ccc(-c2cn[nH]c2-c2ccc(OCc3ccc([N+](=O)[O-])cc3)cc2O)cc1 | 17.3% (inactive) |
| CCN1C(=O)/C(=C/N2CC(C)CC(C)C2)SC1=S (stereo unspecified) | -18.2% (inactive) |
| Cc1cc(C(=O)N/N=C/C=C/c2ccc3c(c2)OCO3)n[nH]1 | -14.9% (inactive) |
| O=C(N/N=C/c1cccn1-c1ccc([N+](=O)[O-])cc1)C(O)c1ccccc1 (stereo unspecified) | 24.9% (inactive) |
| Cc1cc(C(=O)N/N=C/c2cccc([N+](=O)[O-])c2O)n[nH]1 | -8.52% (inactive) |
| CC(=O)c1c(C)[nH]c(C(=O)CSc2nnc(-c3ccco3)n2Cc2ccccc2)c1C | -24.8% (inactive) |

| Structure (SMILES) | inhibition |
| --- | --- |
| Cn1cccc1C1NC(=O)c2c(sc3c2CCC(C(C)(C)C)C3)N1 (stereo unspecified) | 8.17% (inactive) |
| Cc1nn(-c2ccccc2)c(C)c1C(=O)OC/C(O)=C(\C#N)c1nc2ccccc2[nH]1 | 4.56% (inactive) |
| Cc1cc(C2=NNC(=NC3CC3)SC2)c(C)n1Cc1ccco1 | -13.5% (inactive) |
| Cc1ccc(-c2nnc(SCC(=O)N3CCCc4ccccc43)n2N)cc1 | -11.9% (inactive) |
| COC(=O)c1sc2nc(CSc3nc4ccc(C)cc4[nH]3)[nH]c(=O)c2c1C | -23.4% (inactive) |
| CCOC(=O)C1=C(c2ccccc2)N=C2SCC(=O)N2C1c1ccc(O)c(OC)c1 (stereo unspecified) | 18.4% (inactive) |
| CCOC(=O)c1cc2ccc(OC)c(OC)c2c(=O)s1 | -17.4% (inactive) |
| C/C(=C\c1ccco1)C1Nc2cccc3cccc(c23)N1 | -7.01% (inactive) |
| COc1ccc(OC)c(NC(=O)c2cc3c(Cl)nc4ccccc4c3s2)c1 | -3.31% (inactive) |
| CCOC(=O)N1CCN(C(=O)c2ccc(NC(=O)c3ccc(C)cc3)cc2)CC1 | -6.04% (inactive) |
| C/C(=N\Nc1nc2ccccc2[nH]1)c1ccc(Cl)s1 | -35.5% (inactive) |
| C/C(=N\Nc1nc2ccccc2[nH]1)c1cccs1 | -17.3% (inactive) |
| Cc1nc2ccccn2c1C(=O)N/N=C/c1ccccc1[N+](=O)[O-] | -6.8% (inactive) |
| COC(=O)c1cn(C(=O)c2cccs2)c2ccccc12 | -2.66% (inactive) |
| COc1c(/C=N/Nc2nc(N3CCCCC3)nc(N3CCCCC3)n2)cccc1[N+](=O)[O-] | -12.5% (inactive) |
| Cc1cc(/C=N\NC(=O)c2cccs2)c(C)n1-c1ccc2ncccc2c1 | 17.9% (inactive) |
| C=CCOc1ccc(CNc2nn[nH]n2)cc1 | -5.21% (inactive) |
| O=C(CCN1CCc2ccccc2C1)Nc1ccccc1F | -20.9% (inactive) |
| Cc1cc(-c2csc(NC(=O)c3ccc(C#N)cc3)n2)c(C)n1Cc1ccco1 | 36.1% (inactive) |
| CCOC(=O)CSc1nc2c(sc(=S)n2-c2ccccc2)c(=O)n1-c1ccc(OC)cc1OC | -30.9% (inactive) |
| O=c1[nH]c(SCc2nc3ccccc3c(=O)n2-c2ccccc2C(F)(F)F)nc2ccccc12 | -7.42% (inactive) |
| C/C(=N\NC(=O)c1c(Cl)c(C)nn1C)c1cccc(NC(=O)COc2ccc(Cl)cc2)c1 | 5.43% (inactive) |
| COc1ccc(C2COC(=O)C2=N)c(NC(=O)c2ccc(Cl)cc2)c1 (stereo unspecified) | 7.97% (inactive) |

| Structure (SMILES) | inhibition |
| --- | --- |
| CCCCCCNCc1cccc(Br)c1 | 2.93% (inactive) |
| COc1ccc2c(c1)OC1=C(C(=O)CCC1)C2C1=C(O)CCCC1=O (stereo unspecified) | 16.2% (inactive) |
| Cc1cccc(C(=O)Nc2nnc(Cc3c[nH]c4ccccc34)s2)c1 | 12.6% (inactive) |
| Nc1ncncc1-c1ccc(Cl)cc1 | 34.2% (inactive) |
| O=C(Nc1nc2ccc(SC(F)F)cc2s1)c1ccc2c(c1)S(=O)(=O)c1ccccc1C2=O | -12.6% (inactive) |
| COC(=O)C1=C(CSc2nc3ccccc3o2)NC(=O)NC1c1cc(C)ccc1C (stereo unspecified) | -14% (inactive) |
| Cc1cc(C)nc(N2CCCC(C(=O)Nc3ccc4nc(C)c(C)nc4c3)C2)n1 (stereo unspecified) | -21.6% (inactive) |
| Cc1ccc(C)n1-c1cccc(N)c1 | 0.96% (inactive) |
| O=C1CC(c2ccccc2)n2ncnc2N1 (stereo unspecified) | 11.9% (inactive) |
| COC(OC)c1nc(SCC(=O)Nc2cccc(Cl)c2)ncc1C(=O)O | 21.8% (inactive) |
| COc1ccc(Cl)cc1-c1nc(SCC(N)=O)n[nH]1 | -19.9% (inactive) |
| COc1ccc([N+](=O)[O-])cc1NC(=O)C(C)OC(=O)c1ccccc1C(=O)c1ccc(Cl)cc1 (stereo unspecified) | -13.1% (inactive) |
| COC(=O)c1ccc(COC(=O)c2ccccn2)cc1 | -12% (inactive) |
| CC(O)c1ccc(OCCN(C)c2ccccn2)cc1 (stereo unspecified) | -2.97% (inactive) |
| CC(C)Cc1oc(C(=O)O)cc1CN | 34% (inactive) |
| c1ccc2oc(SCc3cn4ccccc4n3)nc2c1 | 26.3% (inactive) |
| Cc1cc(C)n(-c2ccc(C(=O)Nc3nc4ccccc4s3)cc2)n1 | 11.3% (inactive) |
| C(=N\c1nc2ccccc2n1CCN1CCCCC1)/c1cccs1 | -10.7% (inactive) |
| CC(=O)c1cccc(NC(=O)Nc2cccs2)c1 | -12.9% (inactive) |
